In the library only some 3.6% were active in any assay of this set; here they are far more common.
BoNT A protease: BoNT/A light chain protease inhibitors, primary screen, biochemical, flow cytometry, MLPCN library; Botulinum neurotoxin type A light chain protease (Clostridium botulinum A str. ATCC 3502); multiplex microsphere protease substrate cleavage; inhibition, % at 10 µM; 360,000 tested, 0.17% active; further: plate controls were buffer without enzyme for full effect and enzyme alone for no effect
Anthrax LF prot: Bacillus anthracis LF protease inhibitors, primary screen, biochemical, multiplex microsphere, MLPCN library; Lethal factor (Bacillus anthracis), P15917; multiplex microsphere protease cleavage assay; inhibition, % at 10 µM; 360,000 tested, 0.12% active; AID 588501, 2011; further: plate controls were buffer without enzyme for full effect and enzyme alone for no effect
MazF activator: activators of E. coli MazEF toxin-antitoxin RNase, primary screen, biochemical, fluorescence, uHTS | 350,000 tested, 0.32% active | FAM/BHQ RNA-DNA oligo cleavage fluorescence, 5 h | AID 504720, 2011 | activation, % at 20 µM | Endoribonuclease toxin MazF (Escherichia coli (strain K12)), P0AE70; in the data active means activation above about 50%
Target sequence (P0AE70 whole entry, looked up): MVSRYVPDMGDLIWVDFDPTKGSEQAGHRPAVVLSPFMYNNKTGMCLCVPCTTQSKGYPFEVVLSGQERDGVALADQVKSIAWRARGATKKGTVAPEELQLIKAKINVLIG
BoNT F protease: BoNT/F light chain protease inhibitors, primary screen, biochemical, flow cytometry, MLPCN library; Multiplex microsphere protease cleavage assay; Botulinum neurotoxin type F light chain protease (Clostridium botulinum); 360,000 tested, 0.22% active; inhibition, % at 10 µM; in the data active means inhibition above about 35%, passing the limit was not always enough; inconclusive means no clear call, values can overlap the other calls; further: plate controls were buffer without enzyme for full effect and enzyme alone for no effect
Autofluor counter: counter-screen for toxin protease inhibitors: compound fluorescence; AID 624483; 360,000 tested, 3.1% active; compound autofluorescence counterscreen, microsphere flow cytometry; hits give high values; fluorescence intensity (concentration not given with the values); in the data active means fluorescence intensity above about 16000; inconclusive means no clear call, values can overlap the other calls
BoNT-A LC CP1: BoNT/A light chain protease inhibitors, confirmation, biochemical, flow cytometry, cherry pick 1; shares compounds with BoNT F protease; 720 tested, 3% active; multiplex microsphere protease assay; inhibition, % at 10 µM; in the data active means inhibition above about 32%
BoNTF LC inh 1: BoNT/F light chain protease inhibitors, confirmation, biochemical, flow cytometry, cherry pick 1. shares compounds with BoNT F protease. multiplex microsphere protease cleavage assay. inhibition, % at 10 µM. 720 tested, under 10 active; call rule not given here
LF protease CP1: Bacillus anthracis LF protease inhibitors, confirmation, biochemical, multiplex microsphere, cherry pick 1 | AID 602142, 2011 | multiplex microsphere protease cleavage assay | 720 tested, under 10 active | inhibition, % at 10 µM | shares compounds with BoNT F protease; call rule not given here
Starred values were filed as active, the others as inactive; ? = inconclusive; . = no result shown; + = active, no number. Unless noted, no stated cut-off is given here; in the data, active means inhibition above about 30%; inconclusive means no clear call, values can overlap the other calls; inactive means below that.

SMILES | BoNT A protease | Anthrax LF prot | MazF activator | BoNT F protease | Autofluor counter | BoNT-A LC CP1 | BoNTF LC inh 1 | LF protease CP1
C=CCSc1nc(-c2ccc3c(c2)OCO3)cc(C(F)(F)F)c1C#N | 31* | 16 | -2 | 17 | 10622 | 4 | -1 | 4
CC(=O)C1C(c2ccc(F)cc2)c2c(noc2C)CC1(C)O (stereo not given) | -3 | -6 | 4 | 37* | 4546 | 0 | 1 | 3
O=C(CCC(=O)c1ccc(F)cc1)NC1CCCN(Cc2ccccc2F)C1 (stereo not given) | . | . | 5 | . | . | . | . | .
O=S1(=O)N[C@@H](Cc2ccccc2)COc2cc(N3CC[C@H](O)C3)ccc21 | -1 | -5 | . | -8 | 4626 | . | . | .
COc1ccc(CNC(=O)C2CCN(C(=O)c3ccc(-c4ccccc4)cc3)CC2)cc1 | -1 | 32* | -1 | -21 | 3412 | 0 | -5 | 0
COC(=O)CSc1nnc2n(C3CCCCC3)c(=O)c3c4c(sc3n12)CCCC4 | 0 | 1 | 4 | 0 | 8015 | . | . | .
Nc1c(C(=O)Nc2nc3ccccc3s2)sc2nc(-c3cccs3)ccc12 | 50* | 28 | -53 | 30 | 3925 | 27 | 9 | 16
Cc1cc(C)n(CC(O)Cn2c(C)c(C)c3ccccc32)n1 (stereo not given) | 4 | 7 | 2 | 35* | 4825 | 0 | -2 | 4
Cc1nn(-c2ccccc2)c(C)c1C(=O)OCC(=O)Nc1ccccc1Cl | 0 | 0 | 1 | 4 | 3536 | . | . | .
CC1(c2nc3ccccc3[nH]2)c2ccccc2C(=O)N1Cc1ccccc1 (stereo not given) | 0 | 4 | . | -3 | 4535 | . | . | .
COc1ccc(CNC(=O)CN2C(=O)COc3ccc(S(=O)(=O)N4CCCC4)cc32)cc1 | 53* | 2 | 0 | -2 | 5784 | 0 | 2 | 0
CN1C=CC=C/C1=C1\SC(=S)N(c2ccccc2)C1=O | 0 | -4 | 1 | -2 | 3391 | . | . | .
CN1CCN(c2nc(C(N)=O)cc(-c3ccccc3)n2)CC1 | 0 | 0 | -1 | 36* | 4065 | 1 | -4 | -2
CS(=O)(=O)N1CCc2cc(C(=O)Nc3ccc(O)cc3)ccc21 | 1 | -9 | 3 | 56* | 4162 | 0 | -7 | -3
Cc1cc(C)n(-c2nc3ccccc3nc2N2CCN(S(=O)(=O)c3ccc4ccccc4c3)CC2)n1 | 34* | 25 | -6 | 20 | 9467 | 12 | -3 | 6
O=C(CCNC(=O)c1ccccc1)NCCc1ccc(Cl)cc1 | 1 | 38* | 0 | -9 | 3849 | -1 | -7 | -1
c1ccc(Oc2c3ccccc3nc3ccccc23)cc1 | . | . | -5 | . | . | . | . | .
COc1ccc(-c2cc3ccccc3n2CC(O)Cn2nc(C)cc2C)cc1 (stereo not given) | 152* | 49* | 8 | -38 | 3026 | 0 | -4 | -2
CCCCCc1cc(OC)cc2c1C(=O)OC(C)(C)O2 | 0 | -2 | 9 | 1 | 3684 | . | . | .
C[C@H](O)[C@@H]1C(=O)N2CCc3ccc(N4CCN(C)CC4)cc3[C@@H]2C[C@@H]1N(C)C(=O)NC1CCCCC1 | 0 | -2 | 1 | -9 | 3692 | . | . | .
CCCCC(=O)NCc1ccc2c(c1)cc(C)n2C | 43* | 47* | -6 | 17 | 10959 | 2 | -5 | -1
COc1ccc(-n2nc(C(=O)NCC(=O)Nc3cccc(Cl)c3)c3ccccc3c2=O)cc1OC | 6 | 4 | 17 | 51* | 3717 | 1 | -1 | -1
Cc1cccc(NC(=O)c2cccc(S(=O)(=O)Nc3ccccc3C(=O)O)c2)c1 | -3 | -7 | 3 | -48 | 3303 | 1 | -6 | -2
CCn1c(CCNC(=O)c2cccs2)nnc1SCC(=O)Nc1cccc(Cl)c1 | 0 | -2 | 1 | -16 | 6315 | . | . | .
COc1ccc(C2=NN(C(=O)CN3CCCC3)C(c3ccc(OC)cc3)C2)cc1 (stereo not given) | 2 | 34* | 3 | 57* | 4751 | -1 | -7 | -1
SMILES | BoNT A protease | Anthrax LF prot | MazF activator | BoNT F protease | Autofluor counter | BoNT-A LC CP1 | BoNTF LC inh 1 | LF protease CP1
CCCn1c2ccccc2c2nc3ccccc3nc21 | 57* | 31* | -7 | -6 | 4676 | 12 | 4 | 9
Cn1c(=O)[nH]c(=O)c2c1nc1n2CC(O)CN1c1ccccc1 (stereo not given) | 3 | -14 | 14 | 36* | 3482 | 0 | -1 | -2
CC(=O)c1cnn(-c2c(Cl)cc(Cl)cc2Cl)c1C | 0 | 6 | -1 | 38* | 2937 | -2 | -2 | -4
CCCC(=O)Nc1sc2c(c1C(=O)OC)C(C(=O)OC)CC2 (stereo not given) | -2 | -1 | 1 | -20 | 3788 | . | . | .
Nc1ccc(-c2nnn(CC(=O)N3CCCCC3)n2)cc1 | 1 | 46* | 4 | ? | 3071 | -1 | -2 | -4
CC1=C(C(=O)OC(C)C)C(c2cccnc2)C2=C(CCCC2=O)N1 (stereo not given) | 0 | -8 | 8 | 3 | 5671 | . | . | .
CN(Cc1ccncc1)C1CC(=O)N(c2ccc(Cl)cc2)C1=O (stereo not given) | 0 | 0 | 2 | 4 | 2724 | . | . | .
Cc1cnc(NC(=O)c2ccc(-c3nc4ccccc4s3)o2)s1 | 34* | 25 | -11 | 0 | 3621 | 4 | -12 | 2
COc1ccc(OC)c(S(=O)(=O)NCC(=O)NC2CCCCCC2)c1 | 2 | -2 | 3 | 4 | 7798 | . | . | .
COc1ccc(C(C)NC(=O)C2CCN(CCCc3ccccc3)CC2)cc1OC (stereo not given) | 0 | -3 | . | 1 | 3326 | . | . | .
O=C1CC(=O)N(c2cccc(Br)c2)C(=O)N1 | -2 | -8 | -28 | 9 | 3790 | . | . | .
CCCCC[C@@H](C)N1C[C@H](COCc2ccccc2)Oc2cc(N3CCC[C@H]3COC)ccc2S1(=O)=O | 0 | -7 | . | 4 | 4221 | . | . | .
Cc1cccc(CN2CCC(n3nccc3NC(=O)CCCc3ccccc3)CC2)c1 | 0 | -4 | 10 | -4 | 3551 | . | . | .
Cc1cc2n(n1)C(c1sccc1C)Nc1ccccc1-2 (stereo not given) | ? | ? | 10 | ? | ? | . | . | .
CCc1noc(C)c1C(=O)N(CC)CC(=O)Nc1cc(Cl)ccc1C | 1 | 4 | -14 | -5 | 3666 | . | . | .
COc1ccc(NC(=O)Nc2ccc3c(c2)CC(=O)N([C@H](C)CO)C[C@@H](C)[C@H](CN(C)C(=O)Nc2ccccc2)O3)cc1 | 0 | -7 | 1 | -2 | 2978 | . | . | .
CCN(CC)C(=O)c1ccc(S(=O)(=O)c2ccccc2)cc1 | 1 | -1 | -10 | 43* | 3400 | -1 | -3 | 0
Cn1cc(C=CC(=O)O)c2nccnc21 | 0 | 5 | 3 | -1 | 3783 | . | . | .

Source: PubChem
